PubChem BioAssay (EPA / NIEHS)
Active and inactive are the calls of the source. The calls were made as follows: active = hit-call score of the fitted dose curve at least 0.9, where 1 is the maximum; inactive = score below 0.9.

Assays:
[1] = BSK_3C_SRB: Viability Assessment in the BioMAP Diversity Plus: 3C Assay (AID 2283023); conditions: primary human endothelial cells (HUVEC);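 also: fitted both ways against DMSO so a hit may be signal rise or drop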
In short: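 Human umbilical vein endothelial cells in the 3C system, treated 24 h. Total protein measured by 0.1% sulforhodamine B staining after 10% TCA fixation, read at 560 nm; bidirectional fit versus DMSO.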

[2] = read-out: Matrix Metallopeptidase 1 (MMP1), MMP1 (gene 4312); assay: BSK_BE3C_MMP1: BioMAP Diversity Plus: BE3C Assay for Matrix Metallopeptidase 1 (MMP1) Biomarker Activity (AID 2283024); conditions: primary human bronchial epithelial cells; actives raise or lower the signal
In short: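 Human bronchial epithelial cells (BE3C system) exposed to compound for 24 h; MMP1 then quantified by ELISA. Activity was fitted in both directions relative to DMSO.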

[3] = BSK_3C_Vis: BioMAP Diversity Plus: 3C Assay for Morphology Visualization (AID 2283025); conditions: primary human endothelial cells (HUVEC);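 also: fitted both ways so gain or loss versus DMSO counts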
In short: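 Chemicals were added to primary human umbilical vein endothelium, cells were incubated 24 h, and morphology was then visualized by light microscopy. Gain or loss of signal was fitted bidirectionally relative to DMSO.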

[4] = read-out: Pselectin, SELP (gene 6403); assay: BSK_4H_Pselectin: BioMAP Diversity Plus: 4H Assay for Pselectin Biomarker Activity (AID 2283026); conditions: primary human endothelial cells (HUVEC); actives raise or lower the signal
In short: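 ELISA read-out of P-selectin on human umbilical vein endothelium after 24 h of dosing. Values derive from bidirectional fitting relative to DMSO. Parallel SRB protein staining flagged overt cytotoxicity.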

[5] = BSK_4H_SRB: Viability Assessment in the BioMAP Diversity Plus: 4H Assay (AID 2283027); conditions: primary human endothelial cells (HUVEC);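 also: cells exposed to compound for 24 h before staining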;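 as to AC50: curves fitted both ways versus DMSO so AC50 may be loss or gain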
In short: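 Human umbilical vein endothelial cells were dosed with chemical and, after 24 h, fixed with 10% TCA, stained with 0.1% sulforhodamine B, and read at 560 nm to give total protein as a cytotoxicity measure. Bidirectional fitting relative to DMSO control.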

[6] = BSK_BE3C_SRB: Viability Assessment in the BioMAP Diversity Plus: BE3C Assay (AID 2283028); conditions: primary human bronchial epithelial cells;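 as to AC50: fitted both ways so AC50 may mark signal gain or loss versus DMSO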
In short: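 Human bronchial epithelial primary cells in confluent culture, 24 h after chemical dosing; total protein by 0.1% SRB staining after 10% TCA fixation, read at 560 nm. Bidirectional fitting versus DMSO baseline.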

[7] = read-out: Thrombomodulin, THBD (gene 7056); assay: BSK_3C_Thrombomodulin: BioMAP Diversity Plus: 3C Assay for Thrombomodulin Biomarker Activity (AID 2283029); conditions: primary human endothelial cells (HUVEC); actives raise or lower the signal
In short: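 Read-out is ELISA of thrombomodulin on human umbilical vein endothelium 24 h after chemical dosing. Gain or loss of signal is scored relative to DMSO. Overt cytotoxicity is checked in parallel cultures by sulforhodamine B staining.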

[8] = read-out: Urokinase-type plasminogen activator receptor (uPAR), PLAUR (gene 5329); assay: BSK_4H_uPAR: BioMAP Diversity Plus: 4H Assay for Urokinase-type plasminogen activator receptor (uPAR) Biomarker Activity (AID 2283030); conditions: primary human endothelial cells (HUVEC); actives raise or lower the signal
In short: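 Human umbilical vein endothelial cells in the 4H system, 24 h after chemical dosing. Cell-surface uPAR measured by ELISA, fitted in both directions versus DMSO; cytotoxicity checked by SRB total protein in parallel cultures.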

[9] = read-out: Vascular endothelial growth factor receptor 2 (Homo sapiens) (UniProt P35968); assay: BSK_4H_VEGFRII: BioMAP Diversity Plus: 4H Assay for Vascular endothelial growth factor receptor 2 (VEGFR2) Biomarker Activity (AID 2283031); conditions: primary human endothelial cells (HUVEC); actives raise or lower the signal;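 as to AC50: cell-surface VEGFR2 protein level quantified by ELISA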
In short: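 Primary human umbilical vein endothelial cells (4H system), 24 h exposure; cell-surface VEGFR2 measured by ELISA. Bidirectional fitting versus DMSO; cytotoxicity checked in parallel by SRB total-protein staining.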

[10] = read-out: Human Leukocyte Antigen - DR isotype (HLADR), HLA-DRA (gene 3122); assay: BSK_BE3C_HLADR: BioMAP Diversity Plus: BE3C Assay for Human Leukocyte Antigen - DR isotype (HLADR) Biomarker Activity (AID 2283032); conditions: primary human bronchial epithelial cells; actives raise or lower the signal
In short: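 ELISA read-out of HLA-DR on human lung bronchial epithelial primary cells, measured 24 h post-dosing. Both increases and decreases were scored relative to DMSO vehicle.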

Measured: AC50

CCOP(=O)(OCC)SCCSCC
inactive: all assays above

Cc1c([N+](=O)[O-])c(C)c([N+](=O)[O-])c(C(C)(C)C)c1[N+](=O)[O-]
active: [1] 20 µM | [2] 7.08 µM
not listed: [3]
inactive: all other assays above

Cc1cc(Cl)ccc1N
not listed: [3]
inactive: all other assays above

COCC(=O)N(c1c(C)cccc1C)[C@H](C)C(=O)OC
not listed: [3] | [7]
inactive: all other assays above

O=S(=O)(c1ccc(Cl)cc1)c1cc(Cl)c(Cl)cc1Cl
active: [1] 5.42 µM
not listed: [3]
inactive: all other assays above

OCCCCO
not listed: [3] | [9]
inactive: all other assays above

Oc1c(Cl)cc(Cl)cc1Cl
not listed: [3]
inactive: all other assays above

CCOP(=S)(OCC)SCS(=O)(=O)C(C)(C)C
not listed: [3]
inactive: all other assays above

Cc1ccc2nc3sc(=O)sc3nc2c1
active: [1] 6.71 µM | [4] 3.77 µM | [5] 6.96 µM | [8] 6.39 µM | [9] 9.18 µM | [10] 5 µM
inactive: [2] | [6] | [7]

Cc1ccccc1OP(=O)(Oc1ccccc1C)Oc1ccccc1C
active: [1] 6.89 µM | [2] 5.4 µM | [4] 8.88 µM | [5] 15.2 µM | [6] 16 µM | [8] 11.7 µM | [9] 9.28 µM | [10] 20 µM
inactive: [7]

CCN(CC)C(=O)C(Cl)=C(C)OP(=O)(OC)OC
not listed: [3]
inactive: all other assays above

Oc1c(Br)cc(Br)cc1Br
inactive: [2] | [7] | [8]
active: [1] 35.5 µM | [5] 29.5 µM | [9] 27.3 µM | [10] 12.6 µM

Oc1cccc(-c2ccccc2)c1
active: [1] 20 µM | [5] 20 µM
not listed: [3]
inactive: all other assays above

Cc1ccc(OP(=O)(Oc2ccc(C)cc2C)Oc2ccc(C)cc2C)c(C)c1
active: [1] 12 µM | [4] 12.9 µM
not listed: [3]
inactive: all other assays above

NC(=O)CCl
not listed: [3]
inactive: all other assays above

Oc1cc(Cl)c(Cl)cc1Cl
inactive: [2] | [6] | [7] | [10]
active: [1] 28.7 µM | [4] 25.6 µM | [5] 25.5 µM | [8] 27.4 µM | [9] 31 µM

CCOP(=O)(OCC)OC(=CCl)c1ccc(Cl)cc1Cl
inactive: [2] | [6] | [7] | [10]
active: [1] 29 µM | [4] 35.3 µM | [5] 29.3 µM | [8] 30.8 µM | [9] 28.7 µM

CCOP(=S)(OCC)OP(=S)(OCC)OCC
active: [1] 26.6 µM | [4] 31.2 µM | [5] 20 µM | [8] 32.3 µM
not listed: [3]
inactive: all other assays above

c1ccc(-c2cccc(-c3ccccc3)c2)cc1
active: [1] 10.7 µM | [2] 0.136 µM | [4] 12.4 µM | [5] 20 µM | [9] 11 µM | [10] 20 µM
inactive: [6] | [7] | [8]

O=[N+]([O-])c1ccc(Nc2ccccc2)cc1
not listed: [3]
inactive: all other assays above

Cc1cc(C)cc(C)c1
not listed: [3]
inactive: all other assays above

CCOC(=O)C(SP(=S)(OC)OC)c1ccccc1 (stereo unspecified)
active: [1] 32.6 µM | [4] 20 µM | [5] 29.5 µM | [8] 20 µM
not listed: [3]
inactive: all other assays above

CC(C)(COCC1CO1)COCC1CO1 (stereo unspecified)
not listed: [3]
inactive: all other assays above

O=S(=O)(C(Cl)(Cl)Cl)C(Cl)(Cl)Cl
active: [1] 1.12 µM | [2] 7.31 µM | [4] 1.1 µM | [5] 0.932 µM | [6] 4.45 µM | [7] 10.1 µM | [8] 1.45 µM | [9] 0.327 µM | [10] 3.17 µM

CCCCOC(=O)COC(=O)c1ccccc1C(=O)OCCCC
not listed: [3]
inactive: all other assays above

Clc1cccc(Cl)c1Cl
not listed: [3]
inactive: all other assays above

CC(C)(C)c1cc([N+](=O)[O-])cc(C(C)(C)C)c1O
active: [1] 0.815 µM | [5] 0.0719 µM | [7] 0.0473 µM
not listed: [3]
inactive: all other assays above

Oc1ccc(Cc2ccc(O)cc2)cc1
not listed: [3]
inactive: all other assays above

CCCCN(CCCC)C(=S)[S-].CCCCN(CCCC)C(=S)[S-].[Ni+2]
not listed: [3] | [9]
inactive: all other assays above

O=C1C=CC(=O)c2ccccc21
inactive: [7]
active: [1] 4.92 µM | [2] 5.57 µM | [4] 1.62 µM | [5] 2.55 µM | [6] 3.8 µM | [8] 1.99 µM | [9] 5.18 µM | [10] 3.32 µM

CCOC(=O)CC(=O)CCl
active: [4] 11 µM | [7] 4.35 µM | [10] 20 µM
not listed: [3]
inactive: all other assays above

COc1ccccc1N
not listed: [3]
inactive: all other assays above

CC(C)(C)c1ccccc1O
not listed: [3]
inactive: all other assays above

OC(Cc1ccccc1Cl)(Cn1[nH]cnc1=S)C1(Cl)CC1 (stereo unspecified)
active: [1] 32 µM | [4] 20 µM | [5] 27.8 µM | [8] 20 µM | [9] 20 µM | [10] 20 µM
inactive: [2] | [6] | [7]

CCCCCCCCCCCCN(C)C
active: [1] 20 µM
not listed: [3]
inactive: all other assays above
